Reference: the supplement of paper PMC6853941
Counter-ions that a name gives are not always drawn. Unmarked numbers belong to inactive results.

test system: MCF10A; assay: perturbation Mahalanobis distance of morphological profile vs DMSO controls (Mahalanobis distance (SD units)); higher = stronger morphological change, active = 7 or more; conditions: screen batch: Batch1_Mahalanobis_Distance; 72 h
Procedure: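 MCF10A cells were seeded onto drugs dispensed acoustically into 384-well plates, using one dose per drug chosen from its human peak plasma concentration, and incubated for 72 h at 37 °C. Cells were stained for DNA, tubulin and mitochondria and imaged; 78 CellProfiler features were extracted, plate-normalised and compared with DMSO wells.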

| SMILES | perturbation Mahalanobis distance |
| --- | --- |
| COc1ccc(C[C@@H]2c3cc(OC)c(OC)cc3CC[N@+]2(C)CCC(=O)OCCCCCOC(=O)CC[N@@+]2(C)CCc3cc(OC)c(OC)cc3[C@H]2Cc2ccc(OC)c(OC)c2)cc1OC [Cisatracurium Besylate] (18.1 µM) | 5.34 |
| CCCN[C@H]1CCc2nc(N)sc2C1 [Pramipexole] (0.15 µM) | 2.79 |
| C[C@H](N[C@@H](CCc1ccccc1)C(=O)O)C(=O)N1CCC[C@H]1C(=O)O [Enalaprilat] (0.67 µM) | 3.78 |
| N=C(N)c1ccc(OCCCCCOc2ccc(C(=N)N)cc2)cc1 [Pentamidine] (7.4 µM) | 7.67 (active) |
| CO/N=C(\C(=O)N[C@@H]1C(=O)N2C(C(=O)O)=C(CSc3nnnn3C)CS[C@H]12)c1csc(N)n1 [Cefmenoxime] (183.8 µM) | 3.87 |
| COc1cc2nc(N3CCN(C(=O)C4CCCO4)CC3)nc(N)c2cc1OC (stereo not given) [Terazosin] (1 µM) | 2.35 |
| Cc1ccc(NC(=O)c2ccc(CN3CCN(C)CC3)cc2)cc1Nc1nccc(-c2cccnc2)n1 [Imatinib] (14 µM) | 4.06 |
| Cc1ccc(Nc2nccc(N(C)c3ccc4c(C)n(C)nc4c3)n2)cc1S(N)(=O)=O [Pazopanib] (132.6 µM) | 3.25 |
| CC(c1cc2ccccc2s1)N(O)C(N)=O (stereo not given) [Zileuton] (105.4 µM) | 3.71 |
| CCN(CC)C(=O)N1CCN(C)CC1 [Diethylcarbamazine] (6.3 µM) | 2.96 |
| Cc1nc2n(c(=O)c1CCN1CCC(c3noc4cc(F)ccc34)CC1)CCCC2 [Risperidone] (73 µM) | 2.9 |
| Clc1ccc(C(c2ccccc2Cl)C(Cl)Cl)cc1 (stereo not given) [Mitotane] (62.5 µM) | 3.41 |
| Nc1cc(N2CCCCC2)nc(N)[n+]1OS(=O)(=O)[O-] [Minoxidil Sulfate] (4.3 µM) | 3.4 |
| OCCN1C[C@H](O)[C@@H](O)[C@H](O)[C@H]1CO [Miglitol] (45.4 µM) | 1.78 |
| CCC1(c2ccccc2)NC(=O)N(C)C1=O (stereo not given) [Mephenytoin] (343.8 µM) | 3.16 |
| Cc1[nH]c(=O)c(C#N)cc1-c1ccncc1 [Milrinone] (5.9 µM) | 2.49 |
| CC(=O)O[C@H]1C[C@@H]2CC[C@@H]3[C@H](CC[C@@]4(C)[C@H]3C[C@H]([N+]3(C)CCCCC3)[C@@H]4OC(C)=O)[C@@]2(C)C[C@@H]1N1CCCCC1 [Vecuronium Bromide] (3.3 µM) | 3.8 |
| O=C1[C@H](CC[C@H](O)c2ccc(F)cc2)[C@@H](c2ccc(O)cc2)N1c1ccc(F)cc1 [Ezetimibe] (0.87 µM) | 3.59 |
| CN(C)CC[C@@H](c1ccc(Cl)cc1)c1ccccn1 [Dexchlorpheniramine] (0.15 µM) | 2.03 |
| O=[N+]([O-])c1cnc(CO)n1CCO [Hydroxymetronidazole] (58.4 µM) | 2.36 |
| N[C@@H]1CONC1=O [D-Cycloserine] (98 µM) | 7.56 (active) |
| COc1ccccc1OCC(O)CN1CCN(CC(=O)Nc2c(C)cccc2C)CC1 (stereo not given) [Ranolazine] (37.4 µM) | 2.73 |
| COc1cc(C(=O)NCc2ccc(OCCN(C)C)cc2)cc(OC)c1OC [Trimethobenzamide] (257.426.762 µM) | 2.9 |
| CC/C(=C(\c1ccc(O)cc1)c1ccc(OCCNC)cc1)c1ccccc1 [Endoxifen] (6.75 µM) | 2.6 |
| CC[N+](C)(C)Cc1ccccc1Br [Bretylium Tosylate] (84.1 µM) | 2.48 |
| C#C[C@]1(O)CC[C@H]2[C@@H]3CCc4cc(O)ccc4[C@H]3CC[C@@]21C [Ethinyl Estradiol] (23 µM) | 5.9 |
| Nc1ccn([C@H]2CC[C@@H](CO)O2)c(=O)n1 [Zalcitabine] (2.4 µM) | 2.44 |
| O=C(O)P(=O)(O)O [Foscarnet] (887 µM) | 3.95 |
| CC1=NS(=O)(=O)c2cc(Cl)ccc2N1 [Diazoxide] (86.7 µM) | 2.69 |
| Cc1cc2cc3c(C)cc(=O)oc3c(C)c2o1 [Trioxsalen] (0.07 µM) | 2.32 |
